Rows were chosen to be rich in hits. Some 19% of all compounds tested hit in one or more screens of this group.
DT40 TDP1 CPT = DT40-hTDP1 cell growth loss with CPT. chicken DT40 Tdp1-/-;hTDP1 cells + 20 nM CPT, ATP luminescence, 48 h. Potency, µM (doses to about 46.2 µM), inactives show top-dose activity change, negative = growth inhibition, usual class: inhibitors. 420,000 compounds, 12% hits; further: potency means the concentration at half of the fitted maximal effect; nearly all actives have a fitted effect of over 55% in size
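Chicken DT40 Tdp1-/- cells stably complemented with human TDP1 were seeded at 400 cells/well in medium containing 20 nM camptothecin, exposed to pin-transferred compounds, and grown at 37 °C for at least 48 hr. Viability was read as ATP luminescence.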
TDP1 cell noCPT = qHTS for Inhibitors of human tyrosyl-DNA phosphodiesterase 1 (TDP1): qHTS in cells in absence of CPT; DT40 Tdp1-/- hTDP1 cells, no CPT, ATP luminescence, 48 h; Potency, µM (series often up to 46.2 µM), inactives show at the top dose activity change, negative = growth inhibition, actives largely listed as inhibitors; 420,000 compounds, 15% hits; AID 686978, 2013; further: potency means the concentration at half of the fitted maximal effect; nearly all actives have a fitted effect of over 55% in size
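Chicken DT40 Tdp1-/- cells stably complemented with human TDP1 were seeded at 400 cells/well with DMSO in place of 20 nM camptothecin. After compound pinning, cells grew at least 48 hr at 37 °C; viability read by CellTiter-Glo luminescence.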
IL-1B inflam inh = blocks inflammasome-driven IL-1 beta release | THP-1 LPS/ATP IL-1B secretion, AlphaLISA, 16 h; stronger effect = lower value | activity change, % at 57.5 µM | 360,000 compounds, 4.7% hits; in the data active means activity change below about -50%; inconclusive means mostly about -30% to -49%
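Secreted IL-1B measured by AlphaLISA bead assay after 16 h compound exposure of THP-1 cells; compounds (final up to 57.5 uM) added 1 h before LPS (250 ng/mL) and ATP (1.25 mM) stimulation; lower signal means less secretion.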
HT1080 IDH1KD tx = kills HT-1080 cells with IDH1 knockdown | HT-1080 IDH1 knockdown viability, ATP luminescence, 48 h | Potency, µM (titrated, usually from 46.1 µM), without a hit: at the top dose activity, negative = toxicity, usual class: cytotoxic | 360,000 compounds, 2% hits | AID 686971;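 further: potency means the concentration at half of the fitted maximal effect; 0% = DMSO wells and -100% = cell-free medium wells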
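IDH1KD HT-1080 cells, 750/well, RPMI + 5% FBS; compound pinned after 2 h settling; 48 h, 37 °C; CellTiter-Glo luminescence; % activity normalised to DMSO and no-cell wells; curves fitted, classed by r2 and efficacy.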
HT1080-NT tox = kills 2HG-producing HT-1080-NT fibrosarcoma cells; HT-1080-NT fibrosarcoma viability, CellTiter-Glo ATP luminescence, 48 h; Potency, µM (highest dose often 46.1 µM), inactives show at the top dose activity, negative = less viability, usual class: cytotoxic; 360,000 compounds, 1.6% hits; AID 686970;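 further: NT is the 2HG producing partner of a matched IDH1 knockdown line; potency means the concentration at half of the fitted maximal effect; 0% = DMSO-treated cells and -100% = media-only wells without cells; nearly all actives have a fitted effect of over 55% in size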
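Viability of the 2HG-overproducing fibrosarcoma line after 48 hours of compound exposure at 37 degrees C was determined by luminescence with CellTiter-Glo, and concentration-effect curves were then fitted and categorized.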
* marks the source's active call; other numbers are inactive results; ? = inconclusive; . = no result given; [ ] = remark or other dose. Unless noted, the call rests on the fitted dose curve; in most records, active means well fitted curve in the direction sought with a large enough effect; inconclusive means small, poorly fitted or top-dose-only effect, or another doubt; inactive means no such curve, though single readings can be large; an effect the other way counts as inactive or inconclusive. Unless noted, on the % scale 0 is the no-effect control and ±100 the full control effect.

SMILES | DT40 TDP1 CPT | TDP1 cell noCPT | IL-1B inflam inh | HT1080 IDH1KD tx | HT1080-NT tox
O=C(CN1C(=O)/C(=C2\SC(=S)N(C3CCS(=O)(=O)C3)C2=O)c2ccccc21)Nc1ccc(F)cc1 (stereo not drawn) | 6.51µM* | ? | . | 3.1% | -2.2%
COc1cc(N2C(=O)C=CC2=O)ccc1N1C(=O)C=CC1=O | 0.731µM* | 0.92µM* | -99.0* | 9.2µM* | ?
Oc1ccc(C[C@H]2CNC(=S)N2CC2CCCN2C[C@H](Cc2ccccc2)N2C[C@H](Cc3ccc(O)cc3)N(CC3CCCCCC3)C2=S)cc1 (stereo partly drawn) | ? | ? | ? | ? | -22.7%
COCCNc1nc2c(-c3cccc(C(F)(F)F)c3)nnn2c2ccccc12 | 2.2% | -20.8% | 39.2 | 13.3% | 14.8%
CCCCNC(=O)/C(=C\c1ccc([N+](=O)[O-])o1)NC(=O)c1ccccc1 | 16.4µM* | ? | 24.7 | 0.0% | -12.1%
COc1cc2c(cc1OC)n(CC(=O)c1ccc(F)cc1)c(=O)n1nc(CCn3nc(C)cc3C)nc21 | ? | -17.0% | . | . | .
Cc1ccc(C(=O)N2CCN(C)CC2)cc1[N+](=O)[O-] | 2.6% | 5.1% | 5.2 | 16.6% | 14.4%
CCNc1ncc2nc(-c3cc(F)cc(F)c3)c(=O)n(C[C@H]3CCCO3)c2n1 | -8.3% | 10.5% | . | . | .
O=C(O)Cn1ccnc1[N+](=O)[O-] | -2.8% | -2.5% | 17.3 | 0.2% | -0.8%
Nc1nc(NCCOCCO)nc(NCc2ccccc2)c1[N+](=O)[O-] | -12.7% | -9.2% | 66.6 | -3.1% | -6.4%
Nc1nc(=S)[nH]c2n[nH]nc12 | 4.47µM* | 3.55µM* | . | . | .
CCCCn1c(-c2cccc3ccccc23)nc2cc3[nH]c(=O)c(C(C)C)nc3cc21 | ? | 16.4µM* | -13.4 | -7.1% | -28.8%
N#Cc1ccccc1NC(=O)CN(Cc1ccccc1)Cc1ccccc1 | -7.3% | ? | -5.5 | -10.8% | -9.3%
O=C(NCc1ccncc1)c1ccc(Br)cc1 | -19.6% | -15.0% | 27.6 | 5.1% | 0.1%
CCOC(=O)c1ccc(N=Nc2c(C)c(C#N)c(O)[nH]c2=O)cc1 | 1.1% | ? | 14.4 | 23.8% | 4.0%
COc1ccc(NC(=O)CC(C)n2nc(C)cc2C)cc1Cl (stereo not drawn) | -29.5% | ? | . | . | .
COc1ccc(Nc2nc(N)nc(CSc3nc4cc(OC)ccc4s3)n2)cc1 | 11.6µM* | 14.6µM* | . | . | .
COC(=O)C1=C(O)/C(=C\c2cc(C)n(-c3ccccc3C)c2C)N=C1C | 29.1µM* | ? | -26.0 | 0.0% | -19.2%
O=C(C=Cc1ccc2c(c1)OCO2)c1ccccc1 | ? | 16.4µM* | -72.2* | 16.4µM* | ?
Brc1ccc(C2=Nc3cccc4cccc(c34)N2)o1 | 6.51µM* | 8.2µM* | 0.0 | 1.4% | 5.3%
c1cnn2c(-c3ccc4c(c3)CCO4)cnc2c1 | 10.3µM* | 9.2µM* | -1.4 | 3.9% | 0.6%
CCCNC(=O)C1(C)CCCN(C(=O)c2cc(C)nn2C(C)(C)C)C1 (stereo not drawn) | 11.6µM* | ? | 27.9 | ? | 16.8%
COc1ccc(Cc2c(C3CCCCC3)nc3c(C)cc(Br)cn23)c(C)c1 | 2.59µM* | 2.59µM* | 6.3 | ? | ?
COc1cccc2cc(-c3nc(-c4ccc(Cl)cc4)cs3)c(=O)oc12 | -3.6% | ? | . | . | .
NS(=O)(=O)c1ccc(NC(=O)COC(=O)C2(c3ccccc3F)CCCC2)cc1 | ? | ? | -62.5* | -13.0% | -0.8%
SMILES | DT40 TDP1 CPT | TDP1 cell noCPT | IL-1B inflam inh | HT1080 IDH1KD tx | HT1080-NT tox
CCN(Cc1cnn(C)c1)C(=O)c1ccc2nc(Cc3ccccc3F)oc2c1 | ? | 20.6µM* | 13.8 | 3.3% | 8.7%
CCN(C[C@H]1N[C@@](C)(C(=O)OC)[C@H]2C(=O)N(C)C(=O)[C@@H]12)C(=O)Nc1ccc(Cl)cc1 | 11.0% | 7.3% | 18.6 | -0.6% | 1.6%
c1ccc2c(CSc3ncnc4nc[nH]c34)cccc2c1 | ? | ? | 2.5 | -24.5% | -23.6%
Cc1nc(C(=O)NCCCO)cc2c1[nH]c1ccccc12 | ? | ? | -8.0 | 21.1% | 3.6%
O=C(c1cc(C2CC2)nc2ccc(Br)cc12)N1N=C(C(F)F)CC1(O)C(F)F (stereo not drawn) | 16.4µM* | 16.4µM* | ? | -52.6% | ?
CCc1ccc(/C=C2/SC(=S)N(CCC(=O)Nc3cccc(C(=O)O)c3)C2=O)cc1 | 0.2% | 23.3% | 14.3 | 13.3% | 9.0%
CCN(CC)C1Oc2cc3c(cc2C(c2cc(OC)c(OC)c(OC)c2)C1C)OCO3 (stereo not drawn) | 2.31µM* | 1.16µM* | 10.9 | 1.46µM* | 1.84µM*
CCc1nn(CC(=O)N2CCN(c3cccc(C(F)(F)F)c3)CC2)c(=O)c2cccn12 | -12.8% | -22.1% | . | . | .
Cc1nnc2c(N3CCN(c4ccccc4)CC3)nc3ccc(C(=O)c4ccccc4)cc3n12 | 7.3% | -10.8% | . | . | .
CN(C)CCNc1ncnc2c1sc1nc(-c3ccccc3)c3c(c12)CCCC3 | ? | 23.1µM* | -75.8* | 18.4µM* | 10.3µM*
CC1(C(=O)NS(=O)(=O)c2cccs2)CCN1C(=O)C1(c2ccccc2)CCCC1 (stereo not drawn) | -4.2% | -3.8% | 44.7 | 13.4% | 9.6%
O=C(NNC(=O)c1cc(-c2ccc(Cl)cc2Cl)nc2ccccc12)Nc1ccccc1 | ? | 20.6µM* | -64.0* | ? | ?
CCOC(=O)C1=C(C)NC(C)=C(C(=O)OCC)C1C(=O)OCC(=O)NCCc1ccccc1 | ? | 25.9µM* | -55.2* | 1.4% | -2.0%
O=C(N/N=C/c1cccc2cccnc12)c1ccccc1O | 5.17µM* | 4.11µM* | 227.7 | ? | ?
Nc1nc(=S)c2ncn(C3OC(CO)CC3O)c2[nH]1 (stereo not drawn) | -18.5% | 11.6µM* | 48.6 | ? | -18.6%
Cc1c(C(=O)Nc2ccncc2)sc2nc(-c3ccccc3)cn12 | 18.4µM* | 10.3µM* | 18.6 | -5.8% | 1.8%
Cc1cc(C)n(CC(=O)N2CCC(n3c(C(C)C)nc4cccnc43)CC2)n1 | 13.5%[9.04 µM] | -9.5% | . | . | .
Cc1ccc2c(c1)C(=O)C(=O)N2Cc1ccc(F)cc1 | 0.731µM* | 0.92µM* | 67.7 | -7.1% | -5.8%
CC(=O)Oc1ccc(C(=O)N2c3ccccc3NC(=O)C2C)cc1 (stereo not drawn) | -1.9% | 13.6% | -14.5 | -0.5% | -5.7%
CNS(=O)(=O)c1cn(CC(=O)Nc2ccc(OC)cc2OC)cc1S(=O)(=O)NC | -13.3% | -6.5% | . | . | .
CC(NCCC(c1ccccc1)c1ccccc1)c1ccccc1 (stereo not drawn) | 6.51µM* | 5.17µM* | ? | ? | ?
C=CCn1c(=O)[nH]c2cc(C(=O)N3CCN(c4cc(C)ccc4C)CC3)ccc2c1=O | ? | ? | 17.5 | -15.8% | -28.2%
